# Reference: PubChem BioAssay (NCATS)
# “And” between values parts separate entries of the source, which are not always exact repeats. Equal values may be shown once. Results filed as inconclusive are left out. The source made the active and inactive calls. Unless noted, calls follow the shape of the dose curve; as a rule, active = well fitted curve in the direction sought with a large enough effect; inconclusive = small, poorly fitted or top-dose-only effect, or another doubt; inactive = no such curve, though single readings can be large; an effect the other way counts as inactive or inconclusive.
# Assays:
# [1] = target: Cytochrome P450 2C9 (Homo sapiens) (UniProt P11712); assay: Cytochrome P450 family 2 subfamily C member 9 (CYP2C9) small molecule antagonists: luciferase biochemical (cell-free) qHTS assay (AID 1645842; active = well fitted curve in the direction sought with a large enough effect in the repeat runs; an effect the other way counts as inactive or inconclusive; also: nearly all actives have a fitted effect of over 55% in size; also: potency is read from the fitted curve at half-maximal effect)
# In short: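 P450-Glo CYP2C9 system: proluciferin substrate with enzyme in mix containing 0.4% BSA, 10 min at room temperature, then NADPH regeneration solution added and incubated 1 h at 37C. Detection reagent stopped reaction; luminescence read after 20 min as RLU.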
# [2] = Primary qHTS for inhibitors of nuclear receptor binding SET domain protein 2 (NSD2) in an isogenic RCH-ACV NSD2 p.E1099K mutant (9B) (AID 1645876); also: nearly all actives have a fitted effect of over 70% in size; also: potency is read from the fitted curve at half-maximal effect
# [3] = Primary qHTS for inhibitors of nuclear receptor binding SET domain protein 2 (NSD2) in an RCH-ACV wild type WT cells (2C) (AID 1645877); also: nearly all actives have a fitted effect of over 70% in size; also: potency is read from the fitted curve at half-maximal effect
# [4] = target: N-terminal Xaa-Pro-Lys N-methyltransferase 1 (Homo sapiens) (UniProt Q9BV86); assay: Confirmatory qHTS for Inhibitors of N-terminal methyltransferase 1 (NTMT1): MTaseGlo Assay (AID 1645874); also: nearly all actives have a fitted effect of over 65% in size; also: potency is read from the fitted curve at half-maximal effect
# In short: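 Inhibition was derived from luminescence after SAH-to-ATP conversion, scaled between no-enzyme and DMSO wells, then fitted by 4-parameter Hill. Conditions: 125 nM NTMT1, 100 uM SAM, 1 uM SPKRIA, 30 min RT.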
# [5] = target: Catechol O-methyltransferase (Homo sapiens) (UniProt P21964); assay: Confirmatory Screen for Target Class Profiling of Small Molecule Inhibitors of Methyltransferases (AID 1745852); conditions: MTase-Glo luminescence, SAH detection, recombinant enzyme; measured here: COMT max response; stronger effect = lower value
# Papain (Carica papaya) = Papain (Carica papaya) (UniProt P00784); assay: Primary qHTS assay for inhibitors of the protease papain (AID 1645873);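 also: papain turnover of Z-FR-AMC read as the AMC fluorescence gain over 10 min; series mostly up to about 50 µM; % is scaled to controls: 0 for no effect and ±100 for the full control effect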
# Sequence of Papain (Carica papaya) (P00784 whole entry, looked up): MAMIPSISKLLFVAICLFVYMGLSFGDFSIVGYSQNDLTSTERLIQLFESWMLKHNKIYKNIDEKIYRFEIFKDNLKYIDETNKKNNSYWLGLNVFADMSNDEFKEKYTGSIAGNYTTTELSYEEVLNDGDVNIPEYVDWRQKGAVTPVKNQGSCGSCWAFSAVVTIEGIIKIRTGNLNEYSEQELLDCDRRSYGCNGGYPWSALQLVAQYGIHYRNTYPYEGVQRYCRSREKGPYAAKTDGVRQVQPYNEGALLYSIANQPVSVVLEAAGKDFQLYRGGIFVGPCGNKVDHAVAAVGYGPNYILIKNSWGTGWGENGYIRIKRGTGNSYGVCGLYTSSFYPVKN
# Sequence of Catechol O-methyltransferase (Homo sapiens) (P21964 whole entry, looked up): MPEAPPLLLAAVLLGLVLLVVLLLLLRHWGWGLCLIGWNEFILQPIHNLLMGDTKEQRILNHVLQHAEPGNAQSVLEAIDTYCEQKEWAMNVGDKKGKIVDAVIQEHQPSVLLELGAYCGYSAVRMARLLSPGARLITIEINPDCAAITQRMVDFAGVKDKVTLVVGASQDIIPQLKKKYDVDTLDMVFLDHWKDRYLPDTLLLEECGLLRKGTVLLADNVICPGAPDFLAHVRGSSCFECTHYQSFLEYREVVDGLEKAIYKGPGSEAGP
# Sequence of Cytochrome P450 2C9 (Homo sapiens) (P11712 whole entry, looked up): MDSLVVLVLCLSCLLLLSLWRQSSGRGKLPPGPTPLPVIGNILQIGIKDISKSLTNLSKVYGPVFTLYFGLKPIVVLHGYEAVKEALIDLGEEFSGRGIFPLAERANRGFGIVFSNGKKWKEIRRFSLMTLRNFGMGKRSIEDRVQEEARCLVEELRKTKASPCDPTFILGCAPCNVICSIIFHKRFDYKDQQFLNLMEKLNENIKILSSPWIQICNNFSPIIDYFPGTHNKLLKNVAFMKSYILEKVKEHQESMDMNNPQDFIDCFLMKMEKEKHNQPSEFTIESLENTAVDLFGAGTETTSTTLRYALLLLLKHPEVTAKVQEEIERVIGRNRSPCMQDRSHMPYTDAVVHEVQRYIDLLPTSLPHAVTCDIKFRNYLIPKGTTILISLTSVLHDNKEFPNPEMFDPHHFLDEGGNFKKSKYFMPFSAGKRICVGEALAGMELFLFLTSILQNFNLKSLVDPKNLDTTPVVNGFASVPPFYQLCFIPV
# Sequence of N-terminal Xaa-Pro-Lys N-methyltransferase 1 (Homo sapiens) (Q9BV86 whole entry, looked up): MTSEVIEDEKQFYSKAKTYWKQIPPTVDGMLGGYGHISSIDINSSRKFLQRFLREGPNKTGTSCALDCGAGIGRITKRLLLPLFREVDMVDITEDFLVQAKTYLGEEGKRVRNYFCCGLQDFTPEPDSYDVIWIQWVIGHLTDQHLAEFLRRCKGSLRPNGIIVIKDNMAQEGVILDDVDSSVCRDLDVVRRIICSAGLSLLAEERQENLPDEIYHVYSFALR
smiles,measurement,setting,value
CCOCc1nc2c(N)nc3ccccc3c2n1CC(C)(C)O,Potency,[1],inactive
same,Potency,[2],inactive
Cc1nc(Nc2n[nH]c3c2CN(C(=O)NC(CN(C)C)c2ccccc2)C3(C)C)c2sccc2n1 (stereo unspecified),Potency,[1],13.5 µM (active)
same,Potency,[2],0.0065 µM (active)
same,Potency,[3],5.2 nM (active)
CNC(=O)c1ccccc1Nc1cc(Nc2ccc(N3CCOCC3)cc2OC)ncc1C(F)(F)F,Potency,[1],4.25 µM (active)
same,Potency,[4],inactive
same,Potency,[2],2.9 µM (active)
same,Potency,[3],2900 nM (active)
CC(C)CC(=O)O[C@@H]1OC=C(CO[C@@H]2O[C@H](CO)[C@@H](O)[C@H](O)[C@H]2O)[C@H]2[C@@H]3O[C@H]3[C@@](O)(CO)[C@@H]12,Potency,[2],inactive
CC(=O)NCC(=O)N1C2CCC1c1cc(Nc3ncc(C(F)(F)F)c(NC4CCC4)n3)ccc12 (stereo unspecified),Potency,[1],9.52 µM (active)
same,Potency,[2],0.0728 µM (active)
same,Potency,[3],20.5 nM (active)
O=C(c1cc2c(cc1F)OC(c1ccc(F)cc1)(c1ccc(Cl)cc1Cl)O2)N1CCOCC1 (stereo unspecified),Potency,[1],10.7 µM (active)
same,Potency,[3],20500 nM (active)
COc1cc2c(cc1O)CC[C@H]1[C@@H]2CC[C@]2(C)[C@H](O)CC[C@@H]12,Potency,[4],39.8 µM (active)
same,Potency,[2],1.45 µM (active)
same,Potency,[3],916 nM (active)
same,activity,[5],-76.8%
Cc1cc2c(c(=O)[nH]1)OC(C(O)CC(C)C)O2 (stereo unspecified),Potency,[4],inactive
same,Potency,[2],inactive
Nc1ncnc2c1nc(N)n2[C@@H]1O[C@H](CO)[C@@H](O)[C@H]1O,Potency,[4],inactive
same,Potency,[2],1.45 µM (active)
same,Potency,[3],649 nM (active)
CN(C)C/C=C/C(=O)Nc1cccc(C(=O)Nc2ccc(Nc3nccc(-c4cccnc4)n3)cc2)c1,Potency,[1],inactive
same,Potency,[2],0.649 µM (active)
same,Potency,[3],578 nM (active)
same,activity,[5],-2.53%
C=C1CC[C@@H]2[C@](C)(CO[C@@H]3O[C@H](CO)[C@@H](O)[C@H](O)[C@H]3O)[C@H](O)CC[C@@]2(C)[C@@H]1C/C=C1/C(=O)OC[C@H]1O,Potency,[2],inactive
CC(=O)OC[C@@]12C(=O)C[C@@H](C)[C@]3(C[C@@H](c4ccoc4)O[C@H]3OC(C)=O)[C@H]1CCC[C@]21CO1,Potency,[2],12.6 µM (active)
O=C1CSc2ccccc2N1Cc1cccc(C(F)(F)F)c1,Potency,[1],inactive
same,activity,[5],-10.1%
OC/C=C/C=C/[C@H]1Cc2cc(O)cc(O)c2O1,Potency,[2],inactive
Cc1nc(NC(=O)N2CCCC2C(N)=O)sc1-c1csc(C(C)(C)C)n1 (stereo unspecified),Potency,[1],inactive
same,Potency,[2],4.59 µM (active)
same,Potency,[3],4090 nM (active)
COCCOc1cnc2ccn([C@H](C)c3nnc4c(F)cc(-c5cnn(C)c5)cn34)c(=O)c2c1,Potency,[2],inactive
CC(=O)O[C@H]1CC(C)(C)CC2[C@@]13[C@H](O)C[C@]1(C)[C@@]2(CCC2[C@@]4(C)CC[C@H](O[C@@H]5OC[C@H](O[C@@H]6O[C@H](CO)[C@@H](O)[C@H](O)[C@H]6O[C@@H]6OC[C@@H](O)[C@H](O)[C@H]6O)[C@H](O)[C@H]5O[C@@H]5O[C@H](CO)[C@@H](O)[C@H](O)[C@H]5O)C(C)(C)C4CC[C@]21C)O[C@@H]3O (stereo partly specified),Potency,[2],0.346 µM (active)
CC1=C2C(O)C(=O)OC(c3ccoc3)C2(C)CCC1O (stereo unspecified),Potency,[2],inactive
CC(Oc1cc(-n2cnc3ccc(CN4CCN(C)CC4)cc32)sc1C(N)=O)c1ccccc1C(F)(F)F (stereo unspecified),Potency,[4],21.4 µM (active)
same,Potency,[2],0.578 µM (active)
same,Potency,[3],649 nM (active)
same,activity,[5],-36.6%
CC1(C)C=CN2C(=O)C3=CCCN3C(=O)[C@@H]2C[C@@]12Nc1ccccc1C2=O,Potency,[2],inactive
Cc1cc(Nc2ccc(NC(=O)c3ccc(Nc4ccnc5ccccc45)cc3)cc2)nc(N)n1,Potency,[1],inactive
same,Potency,[2],1.83 µM (active)
same,Potency,[3],817 nM (active)
same,activity,[5],-15.9%
COc1cc(C(=O)NC2CCN(C)CC2)ccc1Nc1ncc2c(n1)N(C1CCCC1)CC(F)(F)C(=O)N2C,Potency,[1],inactive
same,Potency,[2],0.0205 µM (active)
same,Potency,[3],32.5 nM (active)
same,activity,[5],-24%
Cc1cc(Nc2cc(N3CCN(C)CC3)nc(/C=C/c3ccccc3)n2)n[nH]1,Potency,[1],inactive
same,Potency,[2],728 nM (active) and 934 nM (active)
same,Potency,[3],649 nM (active) and 742 nM (active)
COc1ccc(CNC(=O)c2sc3nc(C)cc(C)c3c2N)cc1,Potency,[1],3.79 µM (active)
same,Potency,[3],inactive
O=C(C(c1ccccc1)c1ccccc1)N1CCN(CC(O)COc2cccc3ncccc23)CC1 (stereo unspecified),Potency,[1],12 µM (active)
same,Potency,[3],14.5 µM (active) and 20.9 µM (active)
COc1ccc(C2=N[C@@H](c3ccc(Cl)cc3)[C@@H](c3ccc(Cl)cc3)N2C(=O)N2CCNC(=O)C2)c(OC(C)C)c1,Potency,[1],inactive
same,Potency,[2],3.65 µM (active)
same,Potency,[3],1630 nM (active)
COc1ccc(-c2cnc3ccc(NCc4ccc(S(N)(=O)=O)cc4)nn23)cc1OC,Potency,[1],6.74 µM (active)
same,Potency,[2],9.16 µM (active)
same,Potency,[3],7280 nM (active)
same,activity,[5],-34.5%
C/C=C1\[C@H](O[C@@H]2O[C@H](CO)[C@@H](O)[C@H](O)[C@H]2O)OC=C(C(=O)OC)[C@H]1CC(=O)OC[C@H]1O[C@@H](OCCc2ccc(O)cc2)[C@H](O)[C@@H](O)[C@@H]1O,Potency,[2],inactive
OCCc1ccc(O[C@@H]2O[C@H](CO)[C@@H](O)[C@H](O)[C@H]2O)cc1,Potency,[2],inactive
CC[C@]1(O)CC2CN(CCc3c([nH]c4ccccc34)[C@@](C(=O)OC)(c3cc4c(cc3OC)N(C)[C@H]3[C@@](O)(C(=O)OC)[C@H](OC(C)=O)[C@]5(CC)C=CCN6CC[C@]43[C@@H]65)C2)C1 (stereo partly specified),outcome,Papain (Carica papaya),inactive
same,Potency,[2],57.8 nM (active) and 417 nM (active)
same,Potency,[3],45.9 nM (active) and 372 nM (active)
